Assay outcomes (PubChem)
GLP1R inv ag: inverse agonists of human GLP-1 receptor; HEK293 GLP-1R CRE-luciferase, luminescence, 24 h; GLP-1R form is constitutively active; Potency, µM (highest dose often 38.3 µM), for the others: at the highest dose activity change, negative = inhibition, actives largely listed as inhibitors; 410,000 compounds, 1.6% hits; AID 624417; further: potency means the concentration at half of the fitted maximal effect; on the % scale 0 is the no-effect control and ±100 the full control effect; nearly all actives have a fitted effect of over 55% in size
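HEK293 cells stably co-expressing a cAMP-responsive luciferase reporter and constitutively active GLP-1R were seeded, incubated 12 h, then exposed to compounds for 24 h at 37 C. Luminescence was read 12 min after detection reagent; inverse agonists lower signal.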
DRD3 antagonist: D3 dopamine receptor (human) antagonism | P35462 | D3R cells, DiscoveRx beta-arrestin luminescence, antagonist mode; stronger effect = lower value | max response, negative = inhibition, % | 360,000 compounds, 2.5% hits; in the data active means max response below about -50%; inconclusive means no clear call, values can overlap the other calls; further: on the % scale 0 is the no-effect control and ±100 the full control effect
Target sequence (P35462 whole entry, looked up): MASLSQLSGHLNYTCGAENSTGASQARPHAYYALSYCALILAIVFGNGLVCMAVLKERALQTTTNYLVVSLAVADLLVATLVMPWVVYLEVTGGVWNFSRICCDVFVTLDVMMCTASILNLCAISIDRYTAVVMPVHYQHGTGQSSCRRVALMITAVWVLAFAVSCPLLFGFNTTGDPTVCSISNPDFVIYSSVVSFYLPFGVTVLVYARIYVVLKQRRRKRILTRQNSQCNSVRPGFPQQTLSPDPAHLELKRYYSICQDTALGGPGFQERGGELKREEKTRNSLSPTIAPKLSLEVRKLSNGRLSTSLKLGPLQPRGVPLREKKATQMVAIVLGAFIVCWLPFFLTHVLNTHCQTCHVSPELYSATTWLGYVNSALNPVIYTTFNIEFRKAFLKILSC
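Cells expressing the human receptor were seeded at 1500 cells/well, incubated overnight at 37 degrees C in 5% CO2, then exposed to library compounds with dopamine controls for 90 minutes at 37 degrees C before luminescent detection.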
DRD3 agonist: activates the human D3 dopamine receptor; max activation, %; 410,000 compounds, 0.58% hits; D3R DiscoveRx beta-arrestin cells, luminescence, 90 min; in the data active means max activation above about 30%; further: 0% is about no effect
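Cells at 1500/well, incubated overnight, then treated with pinned compounds (dopamine as control) for 90 min at 37 degrees C. DiscoveRx reagent added for 30 - 60 minutes at room temperature; luminescence read.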
GLP1R cytotox: cytotoxicity counter-screen for GLP-1 receptor inverse agonists; Potency, µM (top dose mostly 38.3 µM), inactives show at the highest dose activity change, negative = inhibition, usual class: inhibitors; 410,000 compounds, 0.13% hits; AID 624418; HEK293 cAMP-luciferase reporter cells, luminescence, 24 h;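 further: loss of luciferase light is scored as toxicity; potency means the concentration at half of the fitted maximal effect; on the % scale 0 is the no-effect control and ±100 the full control effect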
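1536-well qHTS counterscreen of the MLSMR; 200 cells/uL, 12 h pre-incubation, 23 nL cpd, 24 h at 37 deg C 5% CO2, luciferase detection reagent, 12 min RT, luminescence. Inhibition = undesired.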
GLP-1R agonist: activates the human GLP-1 receptor; Potency, µM (highest dose often 45.6 µM), inactives show at the highest dose activation, most hits filed as activators; HEK293 GLP-1R CRE-luciferase, luminescence, 4-6 h; cells express a hypersensitive GLP-1R form; 380,000 compounds, 0.007% hits; P43220; AID 624172; further: potency means the concentration at half of the fitted maximal effect; % of control where 0% means no effect
ClpP mod: qHTS Assay for Activators of ClpP; ATP-dependent Clp protease proteolytic subunit (Bacillus subtilis (strain 168)), P80244; purified B. subtilis ClpP, FRET peptide cleavage, 20 min; Potency, µM (titrated, usually from 57.5 µM), without a hit: top-dose activity change, negative = active; 340,000 compounds, 1.9% hits; active means well fitted falling curve with a large enough effect; inconclusive means small, poorly fitted or top-dose-only effect; inactive means no such curve, though single readings can be large or run the other way; further: potency means the concentration at half of the fitted maximal effect; the source files actives as falling curves though it sought activators and does not explain the sign; nearly all actives have a fitted effect of over 65% in size
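FRET quenching reversal measured ClpP activation: 10 microg/mL B. subtilis ClpP at pH 8 with the FRET-FV decapeptide, read at 430 nm after 320 nm excitation. The 20-min minus 0-min signal was scaled between DMSO/no-enzyme wells and ADEP (5.8 microM final).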
Starred values were filed as active, the others as inactive; ? = inconclusive; . = no result shown; [ ] = remark or other dose. Shown are actives, neighbours in structure and some others; about 5.7% of the full set was active somewhere. Unless noted, the call rests on the fitted dose curve; in most records, active means well fitted curve in the direction sought with a large enough effect; inconclusive means small, poorly fitted or top-dose-only effect, or another doubt; inactive means no such curve, though single readings can be large; an effect the other way counts as inactive or inconclusive.

SMILES	GLP1R inv ag	DRD3 antagonist	DRD3 agonist	GLP1R cytotox	GLP-1R agonist	ClpP mod
COC(=O)C1=CN(C)C=C(C(=O)OC)C1c1ccsc1	-3.5%	-13.0	4.9	253.8%	0.6%	7.94µM*
Cc1cccc(C)c1-n1nnnc1C(c1cccs1)N1CCN(C/C=C/c2ccccc2)CC1 (configuration not stated)	?	-84.0*	-19.8	14.3%	-5.3%	-4.6%
Cc1ccc(-c2nnn(CC(=O)N(Cc3ccco3)C(C(=O)NC(C)(C)C)c3ccc(C)o3)n2)o1 (configuration not stated)	1.26µM*	3.7	-2.0	1.1%	0.4%	.
O=C(Cn1c(C(=O)NCCCN2CCOCC2)cc2sccc21)c1ccccc1	-0.7%	?	-34.6	-21.4%	5.6%	-4.7%
CO/N=C(/C(=O)N[C@@H]1C(=O)N2C(C(=O)OC(C)OC(C)=O)=C(COC(N)=O)CS[C@H]12)c1ccco1 (some centres not stated)	.	.	.	.	5.5%	.
CCC1CCCCN1S(=O)(=O)c1ccc(NC(=O)c2nc(S(C)(=O)=O)ncc2Cl)cc1 (configuration not stated)	?	-17.5	-29.3	-3.3%	-7.0%	.
Cc1cccc(N(C(=O)c2nsc(Cl)c2Cl)C(C(=O)NC2CCCC2)c2ccc(O)cc2)c1C (configuration not stated)	8.91µM*	-20.8	-11.9	-21.1%	-12.4%	-1.2%
O=C(Nc1ccc(Cl)c(S(=O)(=O)N2CCOCC2)c1)c1cc2ccccc2oc1=O	13.1%	4.2	1.1	-0.2%	0.4%	0.2%
Cc1ccc(/C=N/Nc2cc(C)nc(NCc3ccccc3)n2)cc1	2.82µM*	-6.4	-0.9	-14.6%	13.5%	.
CC(C)(C)OC(=O)NCCCCCc1cn([C@@H](CO)C(=O)NCCCCCCCCCCC(=O)N2CCN(C(=O)OC(C)(C)C)CC2)nn1	?	129.4	57.8*	?	-9.1%	1.5%
CCC(C)(C)n1nnnc1C(c1cc2ccc(OC)cc2[nH]c1=O)N1CCN(C2CCCCC2)CC1 (configuration not stated)	0.0%	-63.6*	-24.3	-25.2%	-7.3%	?
Cc1ccsc1C(=O)C1CCCN(Cc2cc(F)ccc2-n2cccn2)C1 (configuration not stated)	-4.3%[0.307 µM]	-61.7*	-18.4	3.9%[0.307 µM]	-3.0%	-9.2%
O=S(=O)(c1ccccc1)c1nnn2c1nc(NCc1ccc(F)cc1)c1sccc12	7.2%	.	4.5	2.0%	.	-6.0%
CCN1CCN(CC(=O)Nc2ccc(Cl)c(S(=O)(=O)N(C)C)c2)CC1	14.2%	3.9	-16.9	6.6%	4.4%	2.2%
CCC(CNc1cc(OC)cc2cccnc12)NC1CCCCC1 (configuration not stated)	?	-56.8*	-16.1	?	0.0%	1.2%
C=CCc1cc(Cl)ccc1OCCN1CC(C)OC(C)C1 (configuration not stated)	?	?	-36.8	1.9%	6.6%	0.8%
O=C(CS(=O)(=O)c1cccc2nsnc12)Nc1ccc(F)cc1F	12.4%	.	6.9	3.1%	.	0.7%
Cc1ccc(-n2cc(CN3CCN(c4ccccn4)CC3)c(-c3ccc(F)cc3)n2)cc1	?	-62.0*	-20.9	0.6%	-1.4%	.
CC(C)(C)OC(=O)NCc1ccc(CNC(=O)c2[nH]cnc2C(=O)NCC(=O)OCc2ccccc2)cc1	-15.4%	126.9	43.1*	1.5%	-5.4%	-0.4%
COc1ccccc1C(=O)Nc1ccccc1SC(=O)c1ccccc1OC	?	-56.5*	-16.0	?	-0.8%	-9.0%
Cc1ccc(N2CCN(C(=O)c3cnc(N4CCCCC4)c4ccccc34)CC2)c(C)c1	?	.	8.0	4.9%	.	35.5µM*
N#CCC(=O)N/N=C/c1cn(Cc2ccc(Cl)c(Cl)c2)c2ccccc12	1.26µM*	-12.5	4.3	?	6.2%	.
O=C(/C=C/Nc1ccc([N+](=O)[O-])cc1Br)c1cccc2ccccc12	-16.9%	-1.8	-9.3	-13.2%	-15.1%	25.1µM*
